# Assay results: PubChem BioAssay AID1159580 (chemical genetic matrix, 2015)
# Hit rate of the full screen: of about 5,500 compounds, about 2,000 (36%) were called active. Another 18% or so got no clear call; they are omitted. This is one part of the list. Values without a mark were called inactive. No stated cut-off is given here; in the data, active means normalized growth mostly below about 0.91 (no sharp cut-off); inconclusive means no clear call, values can overlap the other calls; inactive means mostly above about 0.92.
# Test: chemical genetic growth profiling, strain panel (AID 1159580);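 further: tested at 20 µM; growth read once vehicle control cultures reached saturation at 30 °C; 1 = growth at the plate median or of vehicle wells; lower values mean less growth of the strain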
# Conditions: growth OD
smiles,measurement,setting,value
C=CC(C1=CC(=O)C(OC)=CC1=O)c1ccc(OC)cc1 (configuration not stated),normalized growth,"S. cerevisiae deletion strains, locus YJR066W, strain TOR1, hits give low values",0.94
same,normalized growth,"S. cerevisiae deletion strains, locus YJR075W, strain HOC1, hits give low values",0.859 (active)
same,normalized growth,"S. cerevisiae deletion strains, locus YKL009W, strain mrt4, hits give low values",0.944
same,normalized growth,"S. cerevisiae deletion strains, locus YKL068W, hits give low values",0.976
same,normalized growth,"S. cerevisiae deletion strains, locus YKL085W, strain MDH1 (second series), hits give low values",0.966
same,normalized growth,"S. cerevisiae deletion strains, locus YKL085W, strain MDH1, hits give low values",0.966
same,normalized growth,"S. cerevisiae deletion strains, locus YKL160W, strain elf1, hits give low values",0.741 (active)
same,normalized growth,"S. cerevisiae deletion strains, locus YKL190W, strain CNB1, hits give low values",0.947
same,normalized growth,"S. cerevisiae deletion strains, locus YKR001C, strain vps1, hits give low values",0.814 (active)
same,normalized growth,"S. cerevisiae deletion strains, locus YKR026C, strain gcn3, hits give low values",0.967
same,normalized growth,"S. cerevisiae deletion strains, locus YKR091W, strain srl3, hits give low values",0.998
same,normalized growth,"S. cerevisiae deletion strains, locus YLL001W, strain dnm1, hits give low values",0.907
same,normalized growth,"S. cerevisiae deletion strains, locus YLL026W, hits give low values",0.839 (active)
same,normalized growth,"S. cerevisiae deletion strains, locus YLL041C, strain sdh2, hits give low values",0.955
same,normalized growth,"S. cerevisiae deletion strains, locus YLR027C, strain aat2, hits give low values",0.759 (active)
same,normalized growth,"S. cerevisiae deletion strains, locus YLR039C, strain RIC1, hits give low values",0.819
same,normalized growth,"S. cerevisiae deletion strains, locus YLR058C, strain SHM2, hits give low values",0.952
same,normalized growth,"S. cerevisiae deletion strains, locus YLR102C, strain apc9, hits give low values",0.945
same,normalized growth,"S. cerevisiae deletion strains, locus YLR113W, strain HOG1, hits give low values",0.958
same,normalized growth,"S. cerevisiae deletion strains, locus YLR221C, strain rsa3, hits give low values",0.701 (active)
same,normalized growth,"S. cerevisiae deletion strains, locus YLR258W, strain gsy2, hits give low values",0.849 (active)
same,normalized growth,"S. cerevisiae deletion strains, locus YLR262C, strain YPT6 (second series), hits give low values",0.39 (active)
same,normalized growth,"S. cerevisiae deletion strains, locus YLR262C, strain YPT6, hits give low values",0.71
same,normalized growth,"S. cerevisiae deletion strains, locus YLR268W, strain sec22, hits give low values",0.87 (active)
same,normalized growth,"S. cerevisiae deletion strains, locus YLR320W, strain mms22, hits give low values",0.276 (active)
same,normalized growth,"S. cerevisiae deletion strains, locus YLR330W, strain CHS5, hits give low values",0.968
same,normalized growth,"S. cerevisiae deletion strains, locus YLR342W, strain FKS1 (second series), hits give low values",0.674 (active)
same,normalized growth,"S. cerevisiae deletion strains, locus YLR342W, strain FKS1, hits give low values",0.914
same,normalized growth,"S. cerevisiae deletion strains, locus YLR357W, strain rsc2, hits give low values",1.07
same,normalized growth,"S. cerevisiae deletion strains, locus YLR370C, strain arc18, hits give low values",0.864 (active)
same,normalized growth,"S. cerevisiae deletion strains, locus YLR371W, strain rom2, hits give low values",0.941
same,normalized growth,"S. cerevisiae deletion strains, locus YLR384C, strain iki3, hits give low values",0.974
same,normalized growth,"S. cerevisiae deletion strains, locus YLR418C, strain cdc73, hits give low values",0.783 (active)
same,normalized growth,"S. cerevisiae deletion strains, locus YML016C, strain PPZ1, hits give low values",0.973
same,normalized growth,"S. cerevisiae deletion strains, locus YML032C, strain rad52, hits give low values",0.855 (active)
same,normalized growth,"S. cerevisiae deletion strains, locus YML120C, strain ndi1, hits give low values",0.911 (active)
same,normalized growth,"S. cerevisiae deletion strains, locus YML124C, strain tub3, hits give low values",0.949
same,normalized growth,"S. cerevisiae deletion strains, locus YMR058W, strain fet3, hits give low values",0.84 (active)
same,normalized growth,"S. cerevisiae deletion strains, locus YMR078C, strain ctf18, hits give low values",0.914
same,normalized growth,"S. cerevisiae deletion strains, locus YMR125W, strain sto1, hits give low values",0.779 (active)
same,normalized growth,"S. cerevisiae deletion strains, locus YMR129W, hits give low values",1
same,normalized growth,"S. cerevisiae deletion strains, locus YMR205C, strain PFK2, hits give low values",0.715 (active)
same,normalized growth,"S. cerevisiae deletion strains, locus YMR223W, strain ubp8, hits give low values",0.851 (active)
same,normalized growth,"S. cerevisiae deletion strains, locus YMR263W, strain SAP30, hits give low values",0.946
same,normalized growth,"S. cerevisiae deletion strains, locus YMR307W, strain GAS1, hits give low values",0.793
same,normalized growth,"S. cerevisiae deletion strains, locus YNL067W, strain RPL9B, hits give low values",0.947
same,normalized growth,"S. cerevisiae deletion strains, locus YNL071W, strain lat1, hits give low values",0.15 (active)
same,normalized growth,"S. cerevisiae deletion strains, locus YNL128W, strain TEP1, hits give low values",0.942
same,normalized growth,"S. cerevisiae deletion strains, locus YNL153C, strain GIM3, hits give low values",0.983
same,normalized growth,"S. cerevisiae deletion strains, locus YNL183C, strain NPR1, hits give low values",0.972
same,normalized growth,"S. cerevisiae deletion strains, locus YNL209W, strain ssb2, hits give low values",0.939
same,normalized growth,"S. cerevisiae deletion strains, locus YNL233W, strain BNI4, hits give low values",0.862 (active)
same,normalized growth,"S. cerevisiae deletion strains, locus YNL248C, strain rpa49, hits give low values",0.727 (active)
same,normalized growth,"S. cerevisiae deletion strains, locus YNL250W, strain rad50, hits give low values",0.944
same,normalized growth,"S. cerevisiae deletion strains, locus YNL271C, strain bni1, hits give low values",0.957
same,normalized growth,"S. cerevisiae deletion strains, locus YNL298W, strain CLA4, hits give low values",0.928
same,normalized growth,"S. cerevisiae deletion strains, locus YNL307C, strain MCK1, hits give low values",0.412 (active)
same,normalized growth,"S. cerevisiae deletion strains, locus YNL322C, strain KRE1 (second series), hits give low values",0.996
same,normalized growth,"S. cerevisiae deletion strains, locus YNL322C, strain KRE1, hits give low values",0.966
same,normalized growth,"S. cerevisiae deletion strains, locus YNR049C, strain mso1, hits give low values",0.962
same,normalized growth,"S. cerevisiae deletion strains, locus YNR052C, strain pop2, hits give low values",0.901 (active)
same,normalized growth,"S. cerevisiae deletion strains, locus YOL006C, strain TOP1, hits give low values",0.669
same,normalized growth,"S. cerevisiae deletion strains, locus YOL012C, strain htz1",0.791
same,normalized growth,"S. cerevisiae deletion strains, locus YOL147C, strain pex11, hits give low values",0.903 (active)
same,normalized growth,"S. cerevisiae deletion strains, locus YOR001W, strain rrp6, hits give low values",0.844 (active)
same,normalized growth,"S. cerevisiae deletion strains, locus YOR061W, strain CKA2, hits give low values",0.962
same,normalized growth,"S. cerevisiae deletion strains, locus YOR069W, strain VPS5, hits give low values",0.962
same,normalized growth,"S. cerevisiae deletion strains, locus YOR070C, strain gyp1, hits give low values",0.817 (active)
same,normalized growth,"S. cerevisiae deletion strains, locus YOR080W, strain dia2, hits give low values",1
same,normalized growth,"S. cerevisiae deletion strains, locus YOR083W, strain WHI5, hits give low values",0.788 (active)
same,normalized growth,"S. cerevisiae deletion strains, locus YOR106W, strain vam3, hits give low values",0.642 (active)
same,normalized growth,"S. cerevisiae deletion strains, locus YOR136W, strain idh2, hits give low values",0.919 (active)
same,normalized growth,"S. cerevisiae deletion strains, locus YOR144C, strain elg1, hits give low values",0.956
same,normalized growth,"S. cerevisiae deletion strains, locus YOR184W, strain ser1, hits give low values",0.738 (active)
same,normalized growth,"S. cerevisiae deletion strains, locus YOR231W, strain MKK1, hits give low values",1.03
same,normalized growth,"S. cerevisiae deletion strains, locus YOR265W, strain rbl2, hits give low values",0.945
same,normalized growth,"S. cerevisiae deletion strains, locus YOR270C, strain vph1, hits give low values",0.416 (active)
same,normalized growth,"S. cerevisiae deletion strains, locus YOR290C, strain snf2, hits give low values",0.851 (active)
same,normalized growth,"S. cerevisiae deletion strains, locus YOR316C, strain cot1, hits give low values",0.947
same,normalized growth,"S. cerevisiae deletion strains, locus YPL051W, strain arl3, hits give low values",0.657 (active)
same,normalized growth,"S. cerevisiae deletion strains, locus YPL055C, strain LGE1, hits give low values",0.869
same,normalized growth,"S. cerevisiae deletion strains, locus YPL078C, strain atp4, hits give low values",0.802 (active)
same,normalized growth,"S. cerevisiae deletion strains, locus YPL106C, strain sse1, hits give low values",1.03
same,normalized growth,"S. cerevisiae deletion strains, locus YPL240C, strain hsp82, hits give low values",0.851 (active)
same,normalized growth,"S. cerevisiae deletion strains, locus YPL241C, strain CIN2, hits give low values",0.982
same,normalized growth,"S. cerevisiae deletion strains, locus YPL256C, strain CLN2, hits give low values",1.08
same,normalized growth,"S. cerevisiae deletion strains, locus YPR119W, strain clb2, hits give low values",0.944
same,normalized growth,"S. cerevisiae deletion strains, locus YPR141C, strain kar3, hits give low values",0.963
same,normalized growth,"S. cerevisiae deletion strains, locus YPR163C, strain tif3, hits give low values",0.8 (active)
same,normalized growth,"S. cerevisiae deletion strains, locus YPR167C, strain met16, hits give low values",0.95
same,normalized growth,"S. cerevisiae deletion strains, strain wtn01, hits give low values",0.877 (active)
same,normalized growth,"S. cerevisiae strains, strain wild type, hits give low values",0.886 (active)
